Compound activity from PubChem.
The full list was thinned out, with hits kept by preference.
Gal4-VP16 FLuc: VP16 counterscreen qHTS for inhibitors of ROR gamma transcriptional activity; 310,000 compounds, 3.5% hits; Drosophila S2 Gal4-VP16 UAS-luciferase, luminescence, 20 h; Potency, µM (highest dose often 53.6 µM), inactives show top-dose activity, negative = inhibition, actives largely listed as inhibitors;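 further: Gal4-VP16 expression switched on by copper sulfate through the metallothionein promoter; potency means the concentration at half of the fitted maximal effect; on the % scale 0 is the no-effect control and ±100 the full control effect; nearly all actives have a fitted effect of over 50% in size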
ERG Ets-DNA blk: qHTS for Small Molecule Inhibitors of the ERG Ets/DNA interaction; Transcriptional regulator ERG (Homo sapiens), P11308; fluorescence polarization, His-ERG Ets domain / labelled DNA; Potency, µM (series often up to 76.9 µM), for inactives: top-dose FP activity, negative = inhibition, hits mostly inhibitors; 370,000 compounds, 0.028% hits; active means well fitted inhibition curve with a large enough effect in the polarisation, with a control signal flat; inconclusive means small, poorly fitted or top-dose-only effect, or effect the other way, or a change in a side signal; inactive means no such curve, though single readings can be large or run the other way; the % refers to the polarisation;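 further: polarization taken with two DNA probes labelled with fluorescein and Texas red; potency means the concentration at half of the fitted maximal effect; % of control where 0% means no effect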
Target sequence (P11308 whole entry, looked up, the tested form may be a part): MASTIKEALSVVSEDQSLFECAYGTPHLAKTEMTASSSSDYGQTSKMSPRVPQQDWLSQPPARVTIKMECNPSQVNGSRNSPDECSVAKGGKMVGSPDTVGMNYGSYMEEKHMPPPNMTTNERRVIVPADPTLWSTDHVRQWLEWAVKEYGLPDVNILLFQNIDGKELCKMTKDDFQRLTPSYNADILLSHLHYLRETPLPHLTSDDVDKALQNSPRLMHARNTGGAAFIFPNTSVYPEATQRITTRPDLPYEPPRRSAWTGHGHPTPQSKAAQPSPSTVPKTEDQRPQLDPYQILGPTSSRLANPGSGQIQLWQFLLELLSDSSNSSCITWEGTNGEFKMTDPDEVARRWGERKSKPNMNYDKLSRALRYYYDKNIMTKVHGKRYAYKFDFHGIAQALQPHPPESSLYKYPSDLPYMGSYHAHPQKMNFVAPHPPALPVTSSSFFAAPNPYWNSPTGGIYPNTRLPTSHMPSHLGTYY
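His-tagged ERG Ets domain (1 uM in the protein solution; 300mM KCl, 50mM Tris-HCl, 1mM EDTA, 1mM DTT, pH 7.5) received compound, then a probe mix of 5 nM fluorescein-DNA and 100nM Texas-615-DNA. Fluorescence polarization was read for both dyes.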
Giardia kill: Small Molecules that selectively kill Giardia lamblia: qHTS; AID 540267, 2011; 340,000 compounds, 0.15% hits; Giardia lamblia trophozoite viability; activity change, % at 7.66 µM, hits read low; in the data active means activity change below about -80%; inconclusive means between about -30% and that limit;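 further: parasites exposed to compound for two days anaerobically before the ATP read; on the % scale 0 is the no-effect control and ±100 the full control effect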
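Each well holds 100 Giardia trophozoites and compound. After two days (48 hrs) at 37 deg C in anaerobic conditions, ATP is quantified by luminescence.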
a7 integrin act: qHTS for Activators of Integrin-Mediated Alleviation for Muscular Dystrophy. alpha7betagal myoblasts, beta-gal FDG fluorescence, 48 h. Potency, µM (series often up to 38.3 µM), inactives show at the top dose activation, actives largely listed as activators. 350,000 compounds, 0.064% hits;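 further: potency means the concentration at half of the fitted maximal effect; 100% = response of the positive control SU9516; nearly all actives have a fitted effect of over 60% in size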
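alpha7betagal+/- myoblasts (passage 13, 250/well) treated 48 h at 37C with compounds at 1:260 dilution of DMSO stock. Lysed, then beta-galactosidase activity read as FDG fluorescence (ex 480/em 540) after 30 min, with pre-read for autofluorescence.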
RORg inh: qHTS for inhibitors of ROR gamma transcriptional activity; Nuclear receptor ROR-gamma (Mus musculus), P51450; Drosophila S2 Gal4-RORgamma UAS-luciferase reporter, 20 h; Potency, µM (titrated, usually from 53.6 µM), without a hit: at the top dose activity change, negative = inhibition, usual class: inhibitors; 310,000 compounds, 5.4% hits; further: potency means the concentration at half of the fitted maximal effect; on the % scale 0 is the no-effect control and ±100 the full control effect; nearly all actives have a fitted effect of over 60% in size
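ROR gamma transcriptional activity was tracked as Gal4-UAS luciferase output in stably transfected Drosophila Schneider cells, with compound added 1 hr before 700 uM copper sulfate induction and a 20 hr ambient-temperature incubation.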
* = called active by the depositor; ? = inconclusive; . = no result shown; [ ] = dose if it differs, or a comment. Unless noted, the call rests on the fitted dose curve; in most records, active means well fitted curve in the direction sought with a large enough effect; inconclusive means small, poorly fitted or top-dose-only effect, or another doubt; inactive means no such curve, though single readings can be large; an effect the other way counts as inactive or inconclusive.

SMILES | Gal4-VP16 FLuc | ERG Ets-DNA blk | Giardia kill | a7 integrin act | RORg inh
CC(=O)NC(NC(=S)Nc1ccc(N=Nc2ccccc2)cc1)C(Cl)(Cl)Cl (centres undefined) | 5µM* | -2% | 22 | -65% | 7.1µM*
Cn1c(SCc2ccc(C(F)(F)F)cc2)nc2c([nH]c3ccccc32)c1=O | . | 6% | . | . | .
COc1ccc(C(=O)CC(=O)C(=O)Nc2c(C)cccc2C)cc1 | 5.6µM* | -4% | -1 | 26% | 6.3µM*
S=C(NC1CCCCC1)N1CCCCC1 | 9% | 4% | 0 | -20% | -38%
CCOC(=O)c1ccc(NC(=S)Nc2cccc(C)n2)cc1 | ? | 22% | 16 | 30% | 0.89µM*
CCOC(=O)C1CCCN(C(=O)c2ccc(C)cc2O)C1 (centres undefined) | -11% | -11% | 13 | 5% | -12%
Cc1cc(-c2ccc(S(=O)(=O)N3CCN(c4ccc(Cl)cc4)CC3)s2)on1 | . | 17% | . | . | .
COc1ccc(CCNC(=O)c2cc(-c3cc(C)ccc3O)n[nH]2)cc1OC | 1% | 11% | -10 | 10µM* | 9%
CCN(CC)c1ccc(/C=N/N2C(C)CCCC2C)c(O)c1 (centres undefined) | 3% | 5% | 6 | -55% | -27%
O=C(CCC1CCCCC1)Nc1nccs1 | -2% | 16% | 20 | -23% | 18µM*
CC(C)(C)c1ccc(NC(=O)c2ccsc2)cc1 | 7.9µM* | 0% | 5 | 7% | -28%
CCCOc1ccc(C(=O)Nc2ccc(NC(=O)c3ccccc3)c(Br)c2)cc1 | . | 2% | . | . | .
O=C(N/N=C(\c1ccccc1)c1ccccn1)c1cccc([N+](=O)[O-])c1 | -13% | 5% | 0 | 14% | 0.45µM*
C1CCC2(CC1)C1=C(CCCC1)Nc1nnnn12 | -7% | 11% | 1 | ? | -6%
O=C(CSc1nnnn1-c1ccc(F)cc1F)Nc1ccccc1F | -5% | 11% | 23 | 14% | ?
S=c1[nH]nc(-c2ccco2)n1/N=C/c1ccc(Cl)cc1 | 4µM* | -1% | -21 | -18% | 4.5µM*
CCCN(CC(=O)Nc1ccccc1C)C(=O)c1sc2ccccc2c1Cl | . | . | 2 | 0% | .
CCOC(=O)C1(C)C=C(Nc2cccc(C)c2)C(=O)N1c1ccccc1 (centres undefined) | . | 4% | . | . | .
CCc1nnc(NC(=O)c2nc(S(=O)(=O)Cc3ccccc3)ncc2Cl)s1 | 8.9µM* | 0% | -16 | -75% | 11µM*
S=c1[nH]nc(Cc2cccs2)n1-c1cccc2ccccc12 | ? | ? | -23 | 10% | 4µM*
CCCc1cc(N2CCN(C(=O)c3ccco3)CC2)n2c(nc3ccccc32)c1C#N | 4% | 1% | -3 | 1% | 4.5µM*
C=C1CCN(C(C(=O)O)C(C)C)S(=O)(=O)c2ccccc21 (centres undefined) | 1% | . | 11 | . | 17%
c1ccc(CN2CCC(Nc3ncnc4sccc34)CC2)cc1 | ? | 0% | -13 | 7% | ?
Cc1ccccc1-n1c(-c2csc3ccccc23)n[nH]c1=S | ? | -2% | 3 | 19% | 1.1µM*
CC(C)NC(=S)NC(=O)/C=C/c1cccc2ccccc12 | 4.5µM* | -2% | -13 | 6% | 1.4µM*
SMILES | Gal4-VP16 FLuc | ERG Ets-DNA blk | Giardia kill | a7 integrin act | RORg inh
O=C(NCC(c1ccc2c(c1)OCO2)N1CCN(c2ccccc2)CC1)c1ccccc1 (centres undefined) | . | 0% | . | . | .
C[C@H]1[C@H](C)CC[C@]2(C(=O)O)CC[C@]3(C)C(=CCC4[C@@]5(C)C[C@@H](O)[C@H](O)[C@@](C)(CO)[C@@H]5CC[C@]43C)[C@H]12 (some centres undefined) | -6% | . | . | . | 11µM*
CCOC(=O)Cc1csc(N/N=C\c2ccc(N(C)C)cc2)n1 | -3% | -2% | -2 | ? | ?
O=C(Nc1nnc(C2=COCCO2)o1)c1ccc(S(=O)(=O)N2CCCCC2)cc1 | 3.2µM* | -2% | -2 | -2% | 1.3µM*
CC(=O)N1CCN(Cc2cc(=O)n3cc(Cl)c(C)c(Cl)c3n2)CC1 | -4% | -1% | 4 | 9% | -4%
Cn1c(CNC(=O)c2ccc3c(c2)OCO3)nnc1SCC(=O)Nc1ccc(F)cc1 | 18% | -11% | -4 | -55% | 0%
COC(=O)/C(=C1/OC(=O)C(c2ccccc2)=C1O)c1ccccc1 | 1% | . | . | . | 19%
O=C(N/N=C/c1c[nH]c2ccccc12)c1[nH]c2ccc(Br)cc2c1-c1ccccc1 | ? | -5% | 11 | -32% | 16µM*
COC(=O)C1=NOC2(C=C(Br)C(OC)=C(Br)C2=O)C1 (centres undefined) | 2.5µM* | . | . | . | 1.8µM*
Cc1ccc(/C(N)=N/OC(=O)c2ccco2)cc1 | ? | 0% | -4 | -13% | ?
C/C(=N/NC(=O)c1ccc2c(c1)OCO2)c1ccc(NC(=O)C(F)(F)F)cc1 | -4% | 3% | 8 | 4% | -45%
COc1cc(OC)cc(C(=O)Nc2nnc(-c3cccnc3)o2)c1 | 4.5µM* | -3% | 10 | 1% | 1.4µM*
CS(=O)(=O)N(CC(=O)N1CCN(Cc2ccc3c(c2)OCO3)CC1)Cc1ccc(Cl)cc1 | 10µM* | -6% | 2 | -3% | -20%
C=CCN(CC=C)C(=S)NC(=O)c1ccc(OC)cc1 | 2.2µM* | 14% | -12 | -185% | 0.89µM*
CCC(=O)Nc1cccc(C(=O)/C=C/c2cc(Br)ccc2OC)c1 | ? | 2% | -19 | -60% | 11µM*
Cc1ccccc1CS(=O)(=O)CCC(=O)NCCCN1CCN(c2ccccc2F)CC1 | 0% | -11% | -21 | -1% | 0%
Cc1cccc(/C(N)=N/OC(=O)c2ccc(F)cc2)c1 | 22µM* | 2% | 9 | 7% | 8.9µM*
COc1ccccc1Nc1nc(N)nc(CSC(=S)N2CCCCC2)n1 | -20% | 2% | 8 | -31% | -44%
COc1ccc(C(=O)Sc2nncc3ccccc23)cc1 | ? | 0% | 19 | ? | 11µM*
COc1cc(C(=O)Nc2ccc(S(=O)(=O)N(C)c3ccccc3)cc2)cc(OC)c1OC | 10% | 1% | -3 | -20% | ?
O=C1c2ccccc2C(=O)C12OC2c1cccc2ccccc12 (centres undefined) | 14µM* | -5% | -20 | 0% | ?
COc1ccc(/C=N/NC(=O)c2cccnc2)cc1CSc1nc2ccccc2s1 | 20µM* | 6% | -10 | -10% | ?
O=C(CCC(=O)c1ccc(F)cc1)Nc1cc(Cl)cc(Cl)c1 | -9% | -6% | 16 | -10% | 16%
O=c1[nH]c2ccc(Cl)cc2c(-c2ccccc2)c1SC(=S)N1CCCCC1 | 7.1µM* | 8% | 1 | 31% | 5.6µM*
O=c1[nH]c(NCCCO)nc2c1C1(CCCC1)Cc1ccccc1-2 | 7% | . | 3 | 5% | 26%
O=C(Nc1nccs1)c1cn(-c2ccccc2)nc1-c1ccncc1 | 0% | 4% | 3 | 9% | -33%
